Results on 38 sequences are retold here after the OligoGym collection.
Note: reference of the scale not given here.

One assay has as its target C11orf53. The assay can be described thus: pooled miR-30 sensor sort-seq; sequence = guide strand. The conditions noted are these: shRNA.
As to TTACTGTTGTGGAAGTCTGAGT, the sensor-assay potency score (higher = more potent) was -0.608.
On the same count and under the same terms, the figure for TCGTCCACTAACAAAGAGCAGC is -0.909; for TTCTGACACCGTAGTAACCTGA it is -0.43; for TCTGACACCGTAGTAACCTGAC it is 0.0785.
TTTGACACCGTCATGAAAGGGG: the sensor-assay potency score (higher = more potent) worked out at 0.41.
Take TTATTCTGAAAATCCAGTCCTG: the sensor-assay potency score (higher = more potent) was determined as 0.403.
With TTTACTGTTGTGGAAGTCTGAG, the sensor-assay potency score (higher = more potent) was -0.231.
TATTCTGAAAATCCAGTCCTGA: the sensor-assay potency score (higher = more potent) was -0.0201.
Turning to TAGGTCATTTGACACCGTCATG, the sensor-assay potency score (higher = more potent) was -1.72.
Still for that read-out and setting: under TAAATAGGAAGTGAGCTGGGTC stands 0.00724; under TCAGATAAGAAAGATCTTCTGA, 0.556.
In the case of TGACACACCTAAAACAATCTTT, the sensor-assay potency score (higher = more potent) stood at 0.469.

In a further assay the target is C11orf54. Described as above. The conditions noted are these: shRNA.
ATAAACTCAGAATTGAACCCGA came in with a sensor-assay potency score (higher = more potent) of 0.903.
With ATAAGTAAGGCACACCTCCAAC, the sensor-assay potency score (higher = more potent) was -1.21.
The same measure, in the same setting: under TCTGAAATGGACCTGCTCCTGC stands -0.481; under TAAACTCAGAATTGAACCCGAG, 0.00773; under TATTCCACTATATCTGGAGTAG, -0.318.
As for TTATTCACTTCTTCATCAGAGT, the sensor-assay potency score (higher = more potent) was -0.552.
TGGAGTAGTGTCATAATGGTAG: the sensor-assay potency score (higher = more potent) was -0.457.
On to TTTTATTCAGATCATAAACTTT, for which the sensor-assay potency score (higher = more potent) is -0.546.
Regarding TTTCTCACTGTATTTCTCCAGT, the sensor-assay potency score (higher = more potent) is -0.237.
For TTTCATTTCATAAAAATGCAAC, the sensor-assay potency score (higher = more potent) was -0.462.
In turn, TTCTTCATCAGAGTTCAAGGGG yielded a sensor-assay potency score (higher = more potent) of 0.466.

The next assay concerns the target C12orf42. The description is as above. The conditions noted are these: shRNA.
For TAGGTCTTGTGTGTCTACTGAT, the sensor-assay potency score (higher = more potent) was -0.227.
As for TTTATTAACCTCTTGGAGGGGA, the sensor-assay potency score (higher = more potent) is 0.548.
Regarding TCTGCTTTGGATGTCGTCGGGG, the sensor-assay potency score (higher = more potent) was -0.507.
For the sequence TGATTAATGAATCTGGAGCAGG, the sensor-assay potency score (higher = more potent) is -0.678.
Consider TCTTGTGTGTCTACTGATGTGT, for which the sensor-assay potency score (higher = more potent) was 0.434.
TTAGGTCTTGTGTGTCTACTGA gave a sensor-assay potency score (higher = more potent) of 0.176.
The same measure, in the same setting: under TTCATAACAAGGGATGTGCTTT stands -0.454; under TCGAGCTCTGTGTTACTCGGGC, -0.424.
The sequence TGTGCTTACAGAACACCTGGGG gave a sensor-assay potency score (higher = more potent) of 0.85.
The sequence TTCATGTGATTAATGAATCTGG showed a sensor-assay potency score (higher = more potent) of 0.286.

The target of another assay is C13orf33. Described as above. As to conditions: shRNA.
With TTGCTCAATATAGTTTCCCTGT, the sensor-assay potency score (higher = more potent) is -0.333.
Take TAACTTAATCGTCTCCTTCTTT: the sensor-assay potency score (higher = more potent) is -0.331.
Same read-out and setting: the figure for TAACTTTCTCCAATCACTGAGG is -0.682; for TTTATAATCACAGTAGTTGGTC it is 0.0911.
Consider TTACACTGAACTTTCGGTCAGA, for which the sensor-assay potency score (higher = more potent) turned out to be 0.151.
